Data on ten compounds can be found in PubChem BioAssay (NCATS).

Experiment [1] in a line: OV-SAHO Cancer Cell Toxicity qHTS against the NCATS CANVASS Library (AID 1347348). Note: nearly all actives have a fitted effect of over 55% in size. Note: potency is the fitted concentration of half-maximal effect. Summed up:
(§1)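 ATP content after 72 h treatment, detected by CellTiter-Glo luminescence (15min room-temperature development), reflects cell viability. Wells contained 1000 cells and received compounds at 11 concentrations.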
A general note: Quantitative high-throughput screening tests each substance at several concentrations.

The nature of experiment [2]: U-118MG Cancer Cell Toxicity qHTS against the NCATS CANVASS Library (AID 1347351). Summed up:
as §1

A short description of experiment [3]: COV-362 Cancer Cell Toxicity qHTS against the NCATS CANVASS Library (AID 1347352). Note: series mostly up to about 38 µM. Summed up:
(§2)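 1000 cells/well, 4 h pre-incubation 37 °C/5% CO2; 11-pnt titration; 72 h; CellTiter-Glo 15 min RT, luminescence.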

The nature of experiment [4]: A2780 Cisplatin Sensitive Ovarian Cancer Cell Toxicity qHTS against the NCATS CANVASS Library (AID 1347353). Note: nearly all actives have a fitted effect of over 60% in size. Note: potency is the fitted concentration of half-maximal effect. Summed up: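 750 cells/well, 4 h settle; 11-pt cpd titration; 72 h, 37 °C, 5% CO2; ATPLite 10 min RT; luminescence read.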
Experiment [5] in a line: UWB1.289-WTBRCA1 Cancer Cell Toxicity qHTS against the NCATS CANVASS Library (AID 1347354). An outline of the steps:
as §2

Experiment [6] is described as follows: KB-8-5-11 Cancer Cell Toxicity qHTS against the NCATS CANVASS Library (AID 1347364). Note: nearly all actives have a fitted effect of over 75% in size. An outline of the steps: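 CellTiter-Glo luminescence after 72 h exposure; 500 KB-8-5-11 cells/well, DMEM/10% FBS, 37C, 5% CO2; compounds in 11-pt qHTS. Follow-up confirmation included medium with 1uM tariquidar.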
The nature of experiment [7]: SDT Cancer Cell Toxicity qHTS against the NCATS CANVASS Library (AID 1347365). Note: nearly all actives have a fitted effect of over 60% in size. Note: potency is the fitted concentration of half-maximal effect. An outline of the steps:
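Luminescent ATP read-out (CellTiterGlo) after 72 hr compound exposure of dog glioma SDT cells, 500 per well. Eleven-point titrations; bortezomib titration run alongside as control.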

Experiment [8] is described as follows: KB-3-1 Cancer Cell Toxicity qHTS against the NCATS CANVASS Library (AID 1347366). Note: nearly all actives have a fitted effect of over 75% in size. Note: potency is the fitted concentration of half-maximal effect. An outline of the steps:
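Cytotoxicity toward KB-3-1 cells (500/well, DMEM + 10% FBS) was scored by CellTiter-Glo luminescence following 72 hr exposure at 37C, with bortezomib titrated as control.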

Experiment [9] can be described thus: G06 Cancer Cell Toxicity qHTS against the NCATS CANVASS Library (AID 1347368). Note: nearly all actives have a fitted effect of over 60% in size. Note: potency is the fitted concentration of half-maximal effect. An outline of the steps: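 ATP luminescence (CellTiterGlo) readout of cytotoxicity. Canine G06 glioma cells, 500/well, 72 hr incubation at 37C with compounds; bortezomib titration served as control.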
A short description of experiment [10]: MCF7 Cancer Cell Toxicity qHTS against the NCATS CANVASS Library (AID 1347369). An outline of the steps: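 This 72 hr qHTS scored MCF7 viability by CellTiterGlo luminescence, with 500 cells/well; bortezomib titration ran as control.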
The target in experiment [11] is Nuclear receptor subfamily 1 group I member 3 (Homo sapiens) (UniProt Q14994). Description: qHTS for Constitutive Androstane Receptor (CAR) Antagonist screened against the NCATS CANVASS Library (AID 1347372). Note: potency is the fitted concentration of half-maximal effect. An outline of the steps: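 Cells were seeded and left 4hr to attach, then received compound at 11 concentrations and 50 nM CITCO. Following 24hr incubation, fluorescence viability and luciferase luminescence were read sequentially.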
Sequence of Nuclear receptor subfamily 1 group I member 3 (Homo sapiens) (Q14994 whole entry, looked up): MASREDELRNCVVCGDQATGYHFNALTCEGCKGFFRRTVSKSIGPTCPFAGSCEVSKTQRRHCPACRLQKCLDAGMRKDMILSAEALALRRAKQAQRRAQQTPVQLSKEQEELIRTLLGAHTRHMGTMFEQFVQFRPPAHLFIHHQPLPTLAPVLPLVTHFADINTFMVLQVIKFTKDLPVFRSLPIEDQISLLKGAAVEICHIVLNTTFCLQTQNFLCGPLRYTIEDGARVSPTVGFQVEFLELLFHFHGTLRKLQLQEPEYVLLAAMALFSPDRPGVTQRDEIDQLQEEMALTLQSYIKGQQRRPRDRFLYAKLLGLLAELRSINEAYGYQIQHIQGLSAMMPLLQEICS

Experiment [12] can be described thus: qHTS for Hypoxia signaling pathway (HIF-1) antagonists against the NCATS CANVASS Library (AID 1347374). Note: nearly all actives have a fitted effect of over 60% in size. Note: potency is the fitted concentration of half-maximal effect. Summed up:
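Beta-lactamase reporter under HRE control in ME-180 cells; CoCl2 stimulus (60 uM solution as added), compounds 11-pt qHTS, 17 h 37C. CCF4 dye 2 h RT, 460/530 nm emission. CellTiter-Glo viability in same wells.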

Experiment [13] in a line: qHTS for H2AX Agonists against the NCATS CANVASS Library (AID 1347378).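 Note: phospho-H2AX S139 level in CHO-K1 lysates by TR-FRET emission ratio.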 Summed up:
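Signal is the 665/620 nm emission ratio from europium cryptate and d2 antibody pair, rising with S139-phosphorylated H2AX. CHO-K1 cells saw test agents for 3 hr at 37C; detection ran 24 hr at room temperature.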

Experiment [14] can be described thus: Cytotoxicity qHTS for assessment of Hepg2 cells membrane integrity screened against the NCATS CANVASS Library (AID 1347387). An outline of the steps:
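LDH release read by fluorescence (560 nm ex/590 nm em) after CytoTox-ONE addition and 10 min RT; signal tracks lysed cells. HepG2, 2000 cells/well, plated overnight; compound 5 hr, 37C, 5% CO2, final 0.59 nM - 46 uM, 11 points.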

Experiment [15] in a line: qHTS for activators of Nrf2/ARE signaling pathway screened against the NCATS CANVASS Library (AID 1347391). Note: nearly all actives have a fitted effect of over 60% in size. Note: potency is the fitted concentration of half-maximal effect. An outline of the steps:
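HepG2 ARE-bla; cpd 11-pt qHTS, 16 h 37C/5% CO2; CCF4 substrate 2 h RT; read ex 405 / em 460 + 530 nm. Viability by CellTiter-Glo luminescence, 30 min RT.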

The nature of experiment [16]: qHTS for inhibitors of Wild type Zika virus screened against the NCATS CANVASS Library (AID 1347396).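 Note: ATP luminescence of surviving cells so rescue from viral cell killing; series mostly up to about 46 µM.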 An outline of the steps: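 Vero 766 (African green monkey) cells, 1000 per well, attached overnight, then compounds were added in an 11-point series before wild-type Zika virus infection. After 72 h at 37C, cell viability was read as CellTiter Glo luminescence.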
Experiment [17] can be described thus: Viability qHTS for inhibitors of the SERCaMP assay screened against the NCATS CANVASS Library (AID 1347400). Note: nearly all actives have a fitted effect of over 70% in size. Note: potency is the fitted concentration of half-maximal effect. Summed up: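 CellTiter-Glo luminescence readout after 48 h compound exposure (11-pnt qHTS series) of SH-SY5Y-GLuc SERCaMP MJH297 cells seeded at 1000 cells/well; bortezomib positive control.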
Experiment [18] in a line: Redox Reaction Profiling qHTS: Assay Interference Panel against the NCATS CANVASS Library (AID 1347401). Summed up: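 Quantitative HTS over an 11-point series was run in HEPES pH 7.3 with 50 mM NaCl, 200 uM DTT and 5 uM resazurin. Initial and 15-min resorufin fluorescence readings were taken.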

SMILES strings stand for the structures. Inconclusive results are not listed. Active and inactive are the calls of the source. Calls come from the whole dose curve; as a rule, active = well fitted curve in the direction sought with a large enough effect; inconclusive = small, poorly fitted or top-dose-only effect, or another doubt; inactive = no such curve, though single readings can be large; an effect the other way counts as inactive or inconclusive.

Take `C/C=C/C=C/C1(O)C2C=C3C(=O)CC45C(=O)C(O)=C(C)C(=O)C4C1C1(C(=O)C(O)=C(C)C(=O)C351)C2C` (stereo not drawn): the Potency result in [1], in experiment [2], in experiment [3], in experiment [4], in experiment [5] and in experiment [6] was “inactive” in each case. The Potency entry in experiment [7], in experiment [8], in experiment [9], in experiment [10], in [11] and in experiment [12] was “inactive” each time. The Potency result in experiment [13], in [15], in experiment [16] and in [17] was “inactive” throughout. In addition, the outcome in experiment [14] was inactive.
Take `C=C1C[C@@]23C=CC(=O)[C@@](C)(CCC(=O)Nc4c(O)ccc(C(=O)O)c4O)C2C[C@@H]1CC3` (stereo partly drawn): the Potency result in [1], in experiment [2], in experiment [3], in experiment [4], in experiment [5] and in experiment [6] was “inactive” throughout. The Potency result in experiment [7], in [8], in experiment [10], in experiment [11], in [13] and in [16] was “inactive” each time. For the same compound, the Potency entry in experiment [17] and in [18] was “inactive” each time. For the same compound, in [14], the compound was classed as inactive. In addition, the Potency in experiment [15] is 18600 nM (active).
Consider `C/C(=C\[C@H](C)C(=O)CCCC1CC(=O)NC(=O)C1)[C@@H]1OC(=O)/C=C/CC/C=C/C[C@@H](O)[C@@H]1C`, for which the Potency in experiment [1] is 2980 nM (active); in experiment [4], 833 nM (active); in experiment [7] it was 935 nM (active); in experiment [8] it was 14800 nM (active); in experiment [9], 1050 nM (active); in experiment [11], 3710 nM (active). The figures for the Potency in experiment [12] and in experiment [17] were 1060 nM (active) and 5380 nM (active), respectively. Also, the Potency entry in experiment [10], in [15] and in experiment [16] was “inactive” in each case. For the same compound, the compound was called inactive in experiment [14].
Turning to `C=C1[C@H]2CC[C@@]3(C=CC(=O)[C@@](C)(CCC(=O)Nc4c(O)ccc(C(=O)O)c4O)C3C2)[C@H]1O` (stereo partly drawn), the Potency entry in experiment [1], in experiment [2], in experiment [3], in experiment [4], in experiment [5] and in experiment [6] was “inactive” each time. Also, the Potency entry in [8], in [9], in [10], in [11], in experiment [12] and in experiment [13] was “inactive” each time. Moreover, the Potency result in experiment [15], in experiment [16], in experiment [17] and in [18] was “inactive” each time. For the same compound, in experiment [14], the result was inactive.
As for `C=C[C@@]1(C)CC[C@@H]([C@H](C)C(=O)/C=C/C(C)C)O1`, the Potency entry in experiment [1], in [2], in experiment [3], in experiment [4], in experiment [5] and in experiment [6] was “inactive” throughout. In addition, the Potency entry in experiment [7], in experiment [8], in experiment [10], in experiment [11], in experiment [12] and in experiment [13] was “inactive” in each case. For the same compound, the Potency entry in [15], in experiment [16], in experiment [17] and in [18] was “inactive” throughout. Besides, the compound was called inactive in experiment [14].
Consider `Cc1cc(O)cc2oc(C[C@H](C)O)cc(=O)c12`, for which the Potency result in experiment [1], in [2], in experiment [3], in [4], in experiment [5] and in experiment [6] was “inactive” in each case. The Potency entry in experiment [8], in [10], in experiment [11], in experiment [12], in experiment [13] and in experiment [15] was “inactive” throughout. Further, the Potency result in experiment [16], in [17] and in experiment [18] was “inactive” each time. For the same compound, the Potency in experiment [7] is 1480 nM (active). In experiment [14], the compound was called inactive.
Consider `C=C1C[C@@]23C=CC(=O)[C@@](C)(CCCC(C)C(=O)O)[C@@H]2C[C@@H]1CC3` (stereo partly drawn), for which the Potency entry in experiment [1], in experiment [2], in experiment [3], in [4], in experiment [5] and in experiment [6] was “inactive” each time. In addition, the Potency entry in experiment [7], in [8], in [10], in experiment [11], in experiment [12] and in [13] was “inactive” each time. For the same compound, the Potency entry in [16], in experiment [17] and in [18] was “inactive” in each case. In addition, the call in experiment [14] was inactive. Further, the Potency in [15] was 16600 nM (active).
Consider `O=c1cc(-c2ccc(O)cc2)oc2c([C@@H]3OC(CO)[C@H](O)[C@@H](O)[C@H]3O)c(O)cc(O)c12` (stereo partly drawn), for which the Potency entry in [1], in [2], in experiment [3], in experiment [4], in experiment [5] and in experiment [6] was “inactive” each time. Also, the Potency entry in experiment [7], in experiment [8], in experiment [9], in [10], in experiment [11] and in experiment [12] was “inactive” in each case. For the same compound, the Potency result in experiment [13], in [15], in experiment [16], in experiment [17] and in experiment [18] was “inactive” each time. Besides, in [14], the compound was called inactive.
As for `C=C1/C=C\C(CCC)=C\c2csc(n2)C(C)NC(=O)C[C@@]2(CC(=O)O)CCC(=C)[C@H](C1)S2` (stereo partly drawn), the Potency result in [2], in experiment [3], in experiment [4], in [5], in experiment [6] and in experiment [8] was “inactive” in each case. The Potency entry in experiment [9], in experiment [10], in [11], in experiment [12], in experiment [13] and in experiment [16] was “inactive” throughout. Further, the Potency result in experiment [17] and in experiment [18] was “inactive” throughout. The call in experiment [14] was inactive.
With `Oc1ccc(C2c3c(O)cc(O)cc3[C@@H]3C(c4ccc(O)cc4)c4c(O)cc(O)cc4[C@H]23)cc1` (stereo partly drawn), the Potency result in experiment [1], in experiment [2], in experiment [3], in experiment [5], in [6] and in [7] was “inactive” throughout. Further, the Potency result in experiment [8], in experiment [9], in [10], in [11], in experiment [12] and in experiment [13] was “inactive” each time. Besides, the Potency entry in experiment [15], in experiment [16], in experiment [17] and in experiment [18] was “inactive” in each case. For the same compound, in experiment [14], the result was inactive.
